An excerpt weighted towards active compounds, which were near 7.3% of everything screened.
SMN2 splice enh = qHTS Assay for Enhancers of SMN2 Splice Variant Expression; 210,000 tested, 2.8% active; HEK293 SMN2-luciferase splicing reporter, luminescence, 30-36 h; Potency, µM (top dose mostly 46.1 µM), without a hit: at the highest dose activity change, positive = activation, usual class: activators; also: % of control where 0% means no effect; nearly all actives have a fitted effect of over 55% in size
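HEK293 cells carry an SMN2 minigene-luciferase reporter in which exon 7 inclusion puts luciferase in frame. Cells were seeded at 2000 cells/well, attached for 10-12 hours, then exposed to compounds for 30-36 hours at 37C before ONE-Glo luminescence.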
KinaseGlo FLuc = Counterscreen for Luciferase (Kinase-Glo TM) Inhibition; Luciferin 4-monooxygenase (Photuris pensylvanica), Q27757; Kinase-Glo luciferase, ATP luminescence, 8 min; Potency, µM (highest dose often 38.3 µM), for inactives: at the highest dose activity change, negative = inhibition, actives largely listed as inhibitors; 200,000 tested, 0.28% active; AID 1379, 2008; also: % is scaled to controls: 0 for no effect and ±100 for the full control effect; nearly all actives have a fitted effect of over 60% in size
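Light output from Kinase-Glo luciferase with luciferin and 10 uM ATP in 50 mM imidazole pH 7.2, KCl, MgCl2, Tween 20, BSA; compound pin-delivered, 8-min ambient incubation, then luminescence read.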
Rab9 promoter act = qHTS Assay for Rab9 Promoter Activators; Huh7 Rab9 promoter-luciferase reporter, luminescence, 24 h; Potency, µM (top dose mostly 9.22 µM), for inactives: at the highest dose activation, negative = inhibition, most hits filed as activators; 320,000 tested, 2.8% active; AID 485297, 2010; also: % of control where 0% means no effect; nearly all actives have a fitted effect of over 60% in size
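Cell-based reporter: Huh7 stable for Rab9 promoter-driven luciferase, plated in reduced-serum medium with 10% FBS at 1500 cells/well, compound-treated 24 h at 37 °C, luminescence read after 10 min reagent.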
ELG1 genotox = qHTS screen for small molecules that induce genotoxicity in human embryonic kidney (HEK293T) cells expressing luciferase-tagged ELG1 | HEK293T ELG1-luciferase reporter, luminescence, 16 h | Potency, µM (doses to about 46 µM), for the others: top-dose activity change, positive = activation, hits mostly activators | AID 504466, 2011 | 330,000 tested, 1.3% active; also: % of control where 0% means no effect; nearly all actives have a fitted effect of over 60% in size
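After overnight (16 hr) compound treatment at 37 °C, ELG1-luciferase HEK293T cells were lysed with ONE-Glo; luminescence quantified 30 min later at room temperature.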
FLuc modulator = qHTS profiling assay for firefly luciferase inhibitor/activator using purifed enzyme and Km concentrations of substrates (counterscreen for miR-21 project); purified FLuc, Km substrates, luminescence inhibition; Potency, µM (doses to about 57.5 µM), inactives show top-dose activity change, negative = inhibition, usual class: inhibitors; 360,000 tested, 6.9% active;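 also: plate controls were vehicle for no effect and reference inhibitor for full effect; nearly all actives have a fitted effect of over 55% in size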
Target sequence (P08659 whole entry, looked up): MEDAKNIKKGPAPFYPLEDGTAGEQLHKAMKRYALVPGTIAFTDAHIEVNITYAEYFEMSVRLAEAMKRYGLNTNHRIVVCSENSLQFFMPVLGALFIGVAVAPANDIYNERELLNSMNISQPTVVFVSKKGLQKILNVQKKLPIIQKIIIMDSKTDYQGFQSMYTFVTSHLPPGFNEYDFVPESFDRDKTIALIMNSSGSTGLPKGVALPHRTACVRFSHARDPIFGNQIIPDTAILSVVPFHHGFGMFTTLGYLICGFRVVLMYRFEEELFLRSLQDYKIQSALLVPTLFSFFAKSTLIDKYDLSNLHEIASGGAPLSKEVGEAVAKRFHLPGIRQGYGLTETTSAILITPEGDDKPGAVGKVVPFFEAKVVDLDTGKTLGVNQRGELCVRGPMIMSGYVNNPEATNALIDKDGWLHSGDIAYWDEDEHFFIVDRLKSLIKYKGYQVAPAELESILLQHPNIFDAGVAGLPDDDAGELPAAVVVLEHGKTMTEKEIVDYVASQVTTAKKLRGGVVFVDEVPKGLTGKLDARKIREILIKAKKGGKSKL
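Biochemical qHTS of compounds, final roughly 60 µM downward over six points, against 10 nM purified firefly luciferase using Km concentrations of substrates (10 uM D-luciferin, 10 uM ATP) in Tris acetate pH 7.5 buffer; luminescence output.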
NPC1 promoter act = qHTS Assay for NPC1 Promoter Activators | Potency, µM (doses to about 9.22 µM), for the others: top-dose activation, most hits filed as activators | Huh7 NPC1 promoter luciferase reporter, 24 h | 320,000 tested, 2.4% active; also: % of control where 0% means no effect; nearly all actives have a fitted effect of over 60% in size
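Quantitative HTS used a cell-based reporter: Huh7 cells stably bearing the NPC1 promoter upstream of luciferase were treated with compounds for 24 h, and promoter activation was read as luminescence.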
The depositor's hits bear a star; ? = inconclusive; · = no result shown; [ ] = another dose, or the depositor's remark. Calls follow the shape of the dose curve; as a rule, active = well fitted curve in the direction sought with a large enough effect; inconclusive = small, poorly fitted or top-dose-only effect, or another doubt; inactive = no such curve, though single readings can be large; an effect the other way counts as inactive or inconclusive. Potency is read from the fitted curve at half-maximal effect.

SMILES	SMN2 splice enh	KinaseGlo FLuc	Rab9 promoter act	ELG1 genotox	FLuc modulator	NPC1 promoter act
CCCCCCCCCCCCCCCC(=O)NCC(=O)O	-6.5%	0.3%	·	·	·	·
Cn1c2ccc(F)cc2c2nnc(SCC(=O)Nc3cccc(O)c3)nc21	·	·	1.4%	12.1%	9.53µM*	4.0%
O=C(Oc1ccc2ccccc2c1)C1CCC1	·	·	0.0%	0.3%	23.9µM*	-2.0%
O=C(Oc1ccc(C(=S)N2CCOCC2)cc1)c1ccc(Br)cc1	20.9%	-0.7%	-0.7%	0.7%	-0.1%	-1.1%
C=CCOc1ccc(/C=C/C(C)=N\O)cc1	·	·	2.82µM*	?	6.75µM*	2.82µM*
O=C(OC1Cc2c(O)cc(O)cc2OC1c1cc(O)c(O)c(O)c1)c1cc(O)c(O)c(O)c1 (configuration not stated)	3.5%	-3.1%	·	·	·	·
S=C(Nc1ccc(Cl)cc1)N1CCN(Cc2ccccc2)CC1	-10.2%	-1.4%	2.4%	-3.3%	19µM*	-2.8%
C=CCn1c(NCc2ccc3c(c2)OCO3)nc2ccccc21	-2.6%	-4.7%	23.6%	29.7%	15.1µM*	14.4%
COc1cccc(NC(=O)c2ncc(Cl)c(Cl)c2Cl)c1	25.9%	?	4.4%	-2.8%	5.36µM*	13.5%
O=C(c1csnn1)N1CCC2(CCCN(c3ccc(-c4ccccc4)cc3)C2)CC1	17.8µM*	-3.5%	·	·	·	·
Cc1nn(-c2ccccc2)c(C)c1/C=N/NC(=O)c1cc(-c2cccs2)[nH]n1	3.9%	2.7%	-21.4%	-0.8%	13.5µM*	-10.7%
CC(=O)Nc1ccccc1-c1nc2ccccc2n(CC(=O)Nc2cccc(C)c2C)c1=O	·	·	·	·	-2.0%	·
O=C(O)CSc1ccc(N=C=S)cc1	-15.3%[9.22 µM]	-3.7%[7.66 µM]	·	·	·	·
O=C1N(c2ccccc2)C[C@@H]2C[C@@H](c3cccs3)N3CCC[C@@]123	22.4µM*	0.5%	-31.9%	-6.8%	-4.6%	-22.8%
Cn1ccs/c1=N\C(=O)Nc1cccc(Cl)c1	·	·	0.708µM*	5.17µM*	7.57µM*	0.891µM*
O=C(NCc1cccc(Cl)c1)c1cc2ccc3cccnc3c2[nH]1	·	·	·	·	-5.6%	·
NC(=O)c1ccccc1NCC(=O)c1ccc(Cl)cc1	·	·	-8.9%	0.3%	?	0.2%
CCOC(=O)c1ccc2c(c1)N(CC(=O)Nc1ccc(C)cc1C)C(=O)c1ccccc1S2	·	·	·	·	4.6%	·
Cc1ccc(C(=O)Nc2ncc3c(Cl)cccc3n2)cc1	0.0316µM*	11.2µM*	0.159µM*	?	0.269µM*	?
O=C(Cc1csc(NC(=O)Nc2cccc(Cl)c2)n1)NCc1ccccn1	·	·	?	2.4%	2.69µM*	22.4%
CCCCC1=CC2=C(OC(C)=O)C(=O)C(C)(OC(=O)C3CCCC3)C(=O)C2=CO1 (configuration not stated)	12.2%	-5.5%	·	·	·	·
Cc1cc(NC(=O)c2ccccc2Cl)no1	?	-6.4%	3.98µM*	?	15.1µM*	?
COc1ccc(-c2cc3ccccc3[nH]2)cc1	·	·	2µM*	?	4.78µM*	3.55µM*
Cc1c(C(=O)O)nnn1-c1ccccc1	5.8%	5.3%	3.7%	0.0%	-0.2%	-4.0%
CC(=O)c1cc(-c2ccc(F)cc2)n(CCC(=O)NC2CCCCC2)c1C	·	·	·	·	-6.1%	·
SMILES	SMN2 splice enh	KinaseGlo FLuc	Rab9 promoter act	ELG1 genotox	FLuc modulator	NPC1 promoter act
O=C(O)CCCn1cc(NC(=O)c2sc3ccccc3c2Cl)cn1	·	·	-3.9%	3.3%	26.9µM*	-2.2%
COc1cccc(/C=N/N=C(\N)c2nonc2N)c1O	?	-5.5%	2.51µM*	18.3µM*	?	?
COc1ccccc1C(=O)N(CCC1CCCN1C)c1nc2ccccc2s1 (configuration not stated)	-14.4%	-7.6%	-3.6%	?	4.78µM*	-2.7%
c1ccc(OCCn2c(COc3ccccc3)nc3ccccc32)cc1	-1.6%	·	·	·	?	·
COc1ccc(C(=O)Nc2ccc3oc(-c4cccc5c(Br)cccc45)nc3c2)cc1	-3.6%	·	·	·	0.5%	·
Cc1ccccc1CNC(=O)C1CCN(c2nn3cc(-c4ccc(F)cc4)nc3s2)CC1	·	·	·	·	1.2%	·
COc1ccc(CCNC(=O)CCCCn2c(=O)c3ccccc3n(CC(=O)Nc3ccc(C)cc3C)c2=O)cc1OC	-1.0%	·	·	·	0.4%	·
O=C(COC(=O)CC1CC2CCC1C2)NCc1ccc(F)cc1 (configuration not stated)	·	·	·	0.8%	·	·
CC(C)c1ccc(N=C2NN=C(c3cccs3)CS2)cc1	12.6µM*	-4.5%	0.708µM*	?	6.01µM*	2µM*
COCCNC(=O)c1c(NC(=O)Cc2coc3cc(C)ccc23)sc2c1CCCC2	-19.6%	·	·	·	?	·
COc1ccc(-c2cnc(-c3cccnc3)o2)cc1	11.2µM*	-0.7%	·	·	·	·
C/C=C/Cn1cccc(C(=O)Nc2ccc(OC)cc2)c1=O	-20.8%	-9.8%	?	7.8%	23.9µM*	?
C=CCN1C(=O)C(=O)N(Cc2nc3ccccc3s2)C1=O	·	·	21.3%	?	8.49µM*	-30.6%
Cc1cc(C)nc(N/N=C/c2ccccc2OCc2ccc(Br)cc2)n1	12.6µM*	0.2%	15.3%	-5.3%	?	14.2%
Cn1c(SCc2ccccc2Cl)nc2ccccc21	110.9%	-25.9%	?	5.8µM*	6.01µM*	2.51µM*
CCn1c(SCc2ccccc2Cl)nc2ccccc21	?	0.4%	19.8%	14.0%	12µM*	27.4%
O=[N+]([O-])c1cccc(/C=N\NC2=CS(=O)(=O)C=C2)c1	2.1%[9.22 µM]	-2.6%[7.66 µM]	·	·	·	·
CCc1ccc(NC(=O)CCS(=O)(=O)c2ccc3c(c2)n(C)c(=O)c(=O)n3C)cc1	2.4%	·	·	·	-5.5%	·
Cc1ccc(-n2c3nc(=O)n(C)c(=O)c-3cc3c(Cl)cccc32)c(C)c1	-5.2%	·	·	·	0.1%	·
Cc1ccc(-c2nnc(SCC(=O)N3CCCC3)o2)cc1	14.1µM*	10.3%	?	?	23.9µM*	?
COc1ccccc1-c1cc(C(=O)NCCc2ccccc2)no1	25.1µM*	-5.0%	3.55µM*	13µM*	9.53µM*	?

Screening results as filed in PubChem BioAssay.
